Results as given in the supplement of paper PMC9694430.
Several values for one entry are separate records, joined by “and”; a condition that tells them apart may be missing. Equal entries are not always repeated. Structures can show the parent of a compound that is named as a salt.

What follows are compounds tested on LOC_OS03G50450-cb001 (assay: thermal shift delta Tm vs DMSO control; higher = stronger stabilization (binding)). Conditions: 12.5 µM; protein concentration 2 µM.
How it was run: (§1)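 Heating from 25°C to 95°C at 0.05°C/s, fluorescence was recorded for 19.5 μl wells of 2 μM E. coli-expressed, purified rice kinase domain in 100 mM potassium phosphate pH 7.5, 150 mM NaCl, 10% glycerol and 5 × SYPRO Orange with compound in DMSO. Boltzmann fits gave melting temperatures for this differential scanning fluorimetry assay. The shift reported is the mean of three replicates against the DMSO-only protein.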
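Further: purified Escherichia coli-expressed rice kinase domain construct.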

Row | SMILES | thermal shift delta Tm
1 | COc1cc(Nc2ncc(F)c(Nc3ccc4c(n3)NC(=O)C(C)(C)O4)n2)cc(OC)c1OC | 10.5 °C
2 | Cc1ccc(-n2nc(C(C)(C)C)cc2NC(=O)Nc2ccc(OCCN3CCOCC3)c3ccccc23)cc1 [Doramapimod (BIRB 796)] | 0.1 °C
3 | CC#CC(=O)N1CC[C@@H](n2c(=O)n(-c3ccc(Oc4ccccc4)cc3)c3c(N)ncnc32)C1 [ONO-4059 (GS-4059) hydrochloride] | 0.4 °C
4 | O=C(NC[C@H](O)CO)c1ccncc1Nc1ccc(I)cc1F | 0.42 °C
5 | CO[C@H]1C[C@@H]2CC[C@@H](C)[C@@](O)(O2)C(=O)C(=O)N2CCCC[C@H]2C(=O)O[C@H]([C@H](C)C[C@@H]2CC[C@@H](O)[C@H](OC)C2)CC(=O)[C@H](C)/C=C(\C)[C@@H](O)[C@@H](OC)C(=O)[C@H](C)C[C@H](C)/C=C/C=C/C=C/1C [Rapamycin (Sirolimus)] | 0.2 °C
6 | COc1c(C)c(C(=O)c2ccc(N)c(C(=O)O)c2)n2ccccc12 | 0.58 °C
7 | CC(C)CC(=O)Nc1n[nH]c2c1CN(C(=O)C1CCN(C)CC1)C2(C)C | 0.29 °C
8 | COc1cc2ncnc(Nc3ccc(O)c(Br)c3)c2cc1OC | -0.05 °C
9 | CCN(CC)CCCC(C)Nc1nc(C)cc(Nc2ccc3nc(C)cc(N)c3c2)n1 (centres undefined) | 0.59 °C
10 | Cc1cc(NC(=O)c2cccc(NC(=O)/C=C/CN(C)C)c2)ccc1Nc1nccc(-c2cccnc2)n1 | 1.19 °C
11 | COc1cc2ncnc(Nc3cccc(Cl)c3F)c2cc1OC(=O)N1CCN(C)C[C@H]1C | 0.9 °C
12 | Cc1ccc(C(=O)Nc2ccc(Oc3cc4cnn(C)c4cc3-c3cn[nH]c3)c(F)c2)c(=O)n1-c1ccc(F)cc1 | 1.3 °C
13 | CC#CC(=O)N1CCC[C@H]1c1nc(-c2ccc(C(=O)Nc3ccccn3)cc2)c2c(N)nccn12 [Acalabrutinib (ACP-196)] | 0.4 °C
14 | Nc1ncccc1-c1nc2ccc(-c3ccccc3)nc2n1-c1ccc(C2(N)CCC2)cc1 [Miransertib (ARQ 092) HCl] | 0.49 °C
15 | Cc1cc(C(C)Nc2ccccc2)c2nc(N3CCOCC3)cc(=O)n2c1 (centres undefined) | 0.33 °C
16 | COc1cc2nccc(Oc3ccc(NC(=O)C4(C(=O)Nc5ccc(F)cc5)CC4)cc3)c2cc1OC [Cabozantinib malate (XL184)] | 0.45 °C
17 | COC(=O)N[C@@H](C)CNc1nccc(-c2cn(C(C)C)nc2-c2cc(Cl)cc(NS(C)(=O)=O)c2F)n1 [Encorafenib (LGX818)] | 0.01 °C
18 | COc1ccc(C(=O)Nc2sc3c(c2C(N)=O)CCCC3)cc1OC | 0.38 °C
19 | CN1C(=O)[C@@H](NC(=O)c2n[nH]c(Cc3ccccc3)n2)COc2ccccc21 | 0.66 °C

Row | SMILES | thermal shift delta Tm
20 | Nc1nccc(Oc2ccc(NC(=O)c3c[nH]cc(-c4ccc(F)cc4)c3=O)cc2F)c1Cl | 0.31 °C
21 | COc1cc2c(c(OC)c1OC)-c1c(cc3c(c1OC)OCO3)CC(C)C(C)C2 (centres undefined) [Schisandrin B (Sch B)] | 0.76 °C
22 | COC(=O)c1ccc2c(c1)NC(=O)/C2=C(\Nc1ccc(N(C)C(=O)CN2CCN(C)CC2)cc1)c1ccccc1 [Nintedanib (BIBF 1120)] | 0.03 °C
23 | O=C(Nc1ccccc1C(=O)NC1CCCCNC1=O)c1cc2ccccc2s1 (centres undefined) | 0.22 °C
24 | Cc1cc(C)c(/C=C2\C(=O)Nc3ccccc32)[nH]1 [Semaxanib (SU5416)] | 2.32 °C
25 | N#Cc1cccc(-c2c[nH]c3ncnc(N4CCOCC4)c23)c1 | -0.1 °C
26 | Cc1ccc2nc(NCCN)c3ncc(C)n3c2c1 | 0.62 °C
27 | C[C@@H]1CCN(C(=O)CC#N)C[C@@H]1N(C)c1ncnc2[nH]ccc12 | 0.32 °C and 0.68 °C
28 | Cc1nc(NC(=O)N2CCC[C@H]2C(N)=O)sc1-c1ccnc(C(C)(C)C(F)(F)F)c1 [Alpelisib (BYL719)] | 0.38 °C
29 | CNc1nc(Nc2cn(C(C)(C)C#N)nc2C)ncc1C(F)(F)F | 0.78 °C
30 | O=C(Nc1c[nH]nc1-c1nc2ccc(CN3CCOCC3)cc2[nH]1)NC1CC1 | 3.92 °C
31 | N#Cc1ccc(-c2c(-c3ncn[nH]3)sc(N3CCOCC3)c2C#N)c(F)c1 | 0 °C
32 | Oc1cccc(-c2nc(N3CCOCC3)c3oc4ncccc4c3n2)c1 | 0.47 °C
33 | CN(C)C/C=C/C(=O)Nc1ccc(C(=O)Nc2cccc(Nc3ncc(Cl)c(-c4c[nH]c5ccccc45)n3)c2)cc1 | 5.94 °C
34 | CCNC(=O)Nc1ccc(-c2nc(N3CCOC[C@@H]3C)c3c(n2)C(C)(C)S(=O)(=O)C3)cc1 | 0.41 °C
35 | CNC(=O)c1cc(Oc2ccc3nc(N[C@@H]4CCCC[C@H]4O)sc3c2)ccn1 | 0.65 °C
36 | CN(C)CCOc1ccc(-c2nc(-c3ccncc3)c(-c3ccc4c(c3)CC/C4=N\O)[nH]2)cc1 | 0.04 °C
37 | Cc1ccc(NC(=O)c2cccc(N(C)C)c2)cc1NC(=O)c1ccc(O)cc1 | 0.28 °C

These compounds were tested on LOC_OS03G50810-cb003 in the same assay as above. Conditions: 12.5 µM; protein concentration 2 µM.
How it was run: as §1

Row | SMILES | thermal shift delta Tm
38 | COc1cc(Nc2ncc(F)c(Nc3ccc4c(n3)NC(=O)C(C)(C)O4)n2)cc(OC)c1OC | 5.15 °C
39 | Cc1ccc(-n2nc(C(C)(C)C)cc2NC(=O)Nc2ccc(OCCN3CCOCC3)c3ccccc23)cc1 [Doramapimod (BIRB 796)] | 0.01 °C
40 | CC#CC(=O)N1CC[C@@H](n2c(=O)n(-c3ccc(Oc4ccccc4)cc3)c3c(N)ncnc32)C1 [ONO-4059 (GS-4059) hydrochloride] | 0.3 °C
41 | O=C(NC[C@H](O)CO)c1ccncc1Nc1ccc(I)cc1F | 0.09 °C
42 | CO[C@H]1C[C@@H]2CC[C@@H](C)[C@@](O)(O2)C(=O)C(=O)N2CCCC[C@H]2C(=O)O[C@H]([C@H](C)C[C@@H]2CC[C@@H](O)[C@H](OC)C2)CC(=O)[C@H](C)/C=C(\C)[C@@H](O)[C@@H](OC)C(=O)[C@H](C)C[C@H](C)/C=C/C=C/C=C/1C [Rapamycin (Sirolimus)] | -0.04 °C
43 | COc1c(C)c(C(=O)c2ccc(N)c(C(=O)O)c2)n2ccccc12 | 0.22 °C
44 | CC(C)CC(=O)Nc1n[nH]c2c1CN(C(=O)C1CCN(C)CC1)C2(C)C | 1.12 °C
45 | COc1cc2ncnc(Nc3ccc(O)c(Br)c3)c2cc1OC | 2.28 °C
46 | CCN(CC)CCCC(C)Nc1nc(C)cc(Nc2ccc3nc(C)cc(N)c3c2)n1 (centres undefined) | 0.25 °C
47 | Cc1cc(NC(=O)c2cccc(NC(=O)/C=C/CN(C)C)c2)ccc1Nc1nccc(-c2cccnc2)n1 | 1.1 °C
48 | COc1cc2ncnc(Nc3cccc(Cl)c3F)c2cc1OC(=O)N1CCN(C)C[C@H]1C | 0.48 °C
49 | Cc1ccc(C(=O)Nc2ccc(Oc3cc4cnn(C)c4cc3-c3cn[nH]c3)c(F)c2)c(=O)n1-c1ccc(F)cc1 | 1.13 °C
50 | CC#CC(=O)N1CCC[C@H]1c1nc(-c2ccc(C(=O)Nc3ccccn3)cc2)c2c(N)nccn12 [Acalabrutinib (ACP-196)] | 0.38 °C
51 | Nc1ncccc1-c1nc2ccc(-c3ccccc3)nc2n1-c1ccc(C2(N)CCC2)cc1 [Miransertib (ARQ 092) HCl] | -0.05 °C
52 | Cc1cc(C(C)Nc2ccccc2)c2nc(N3CCOCC3)cc(=O)n2c1 (centres undefined) | -0.02 °C
53 | COc1cc2nccc(Oc3ccc(NC(=O)C4(C(=O)Nc5ccc(F)cc5)CC4)cc3)c2cc1OC [Cabozantinib malate (XL184)] | 0.59 °C
54 | COC(=O)N[C@@H](C)CNc1nccc(-c2cn(C(C)C)nc2-c2cc(Cl)cc(NS(C)(=O)=O)c2F)n1 [Encorafenib (LGX818)] | 0.12 °C
55 | COc1ccc(C(=O)Nc2sc3c(c2C(N)=O)CCCC3)cc1OC | 1.2 °C
56 | CN1C(=O)[C@@H](NC(=O)c2n[nH]c(Cc3ccccc3)n2)COc2ccccc21 | 0.57 °C

Row | SMILES | thermal shift delta Tm
57 | Nc1nccc(Oc2ccc(NC(=O)c3c[nH]cc(-c4ccc(F)cc4)c3=O)cc2F)c1Cl | 1.15 °C
58 | COc1cc2c(c(OC)c1OC)-c1c(cc3c(c1OC)OCO3)CC(C)C(C)C2 (centres undefined) [Schisandrin B (Sch B)] | 0.12 °C
59 | COC(=O)c1ccc2c(c1)NC(=O)/C2=C(\Nc1ccc(N(C)C(=O)CN2CCN(C)CC2)cc1)c1ccccc1 [Nintedanib (BIBF 1120)] | 2.2 °C
60 | O=C(Nc1ccccc1C(=O)NC1CCCCNC1=O)c1cc2ccccc2s1 (centres undefined) | 0.43 °C
61 | Cc1cc(C)c(/C=C2\C(=O)Nc3ccccc32)[nH]1 [Semaxanib (SU5416)] | 2.91 °C
62 | N#Cc1cccc(-c2c[nH]c3ncnc(N4CCOCC4)c23)c1 | 2.96 °C
63 | Cc1ccc2nc(NCCN)c3ncc(C)n3c2c1 | 0.58 °C
64 | C[C@@H]1CCN(C(=O)CC#N)C[C@@H]1N(C)c1ncnc2[nH]ccc12 | 0.11 °C and 0.63 °C
65 | Cc1nc(NC(=O)N2CCC[C@H]2C(N)=O)sc1-c1ccnc(C(C)(C)C(F)(F)F)c1 [Alpelisib (BYL719)] | 0.21 °C
66 | CNc1nc(Nc2cn(C(C)(C)C#N)nc2C)ncc1C(F)(F)F | 0.62 °C
67 | O=C(Nc1c[nH]nc1-c1nc2ccc(CN3CCOCC3)cc2[nH]1)NC1CC1 | 6.02 °C
68 | N#Cc1ccc(-c2c(-c3ncn[nH]3)sc(N3CCOCC3)c2C#N)c(F)c1 | 0.37 °C
69 | Oc1cccc(-c2nc(N3CCOCC3)c3oc4ncccc4c3n2)c1 | 0.16 °C
70 | CN(C)C/C=C/C(=O)Nc1ccc(C(=O)Nc2cccc(Nc3ncc(Cl)c(-c4c[nH]c5ccccc45)n3)c2)cc1 | 5.98 °C
71 | CCNC(=O)Nc1ccc(-c2nc(N3CCOC[C@@H]3C)c3c(n2)C(C)(C)S(=O)(=O)C3)cc1 | 0.16 °C
72 | CNC(=O)c1cc(Oc2ccc3nc(N[C@@H]4CCCC[C@H]4O)sc3c2)ccn1 | 0.6 °C
73 | CN(C)CCOc1ccc(-c2nc(-c3ccncc3)c(-c3ccc4c(c3)CC/C4=N\O)[nH]2)cc1 | 0.55 °C
74 | Cc1ccc(NC(=O)c2cccc(N(C)C)c2)cc1NC(=O)c1ccc(O)cc1 | 0.7 °C
